Several values for one entry are separate records, joined by “and”; a condition that tells them apart may be missing. Identical values can stand only once. Screen size: about 5,500 compounds; about 2,000 (36%) were called active. Inconclusive results (about 18%) are left out. Rule as the data show it: active = normalized growth mostly below about 0.91 (no sharp cut-off); inconclusive = no clear call, values can overlap the other calls; inactive = mostly above about 0.92. Some of the results follow.
Experiment: chemical genetic growth profiling, strain panel (AID 1159580);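 also: tested at 20 µM; growth read once vehicle control cultures reached saturation at 30 °C; 1 = growth at the plate median or of vehicle wells; lower values mean less growth of the strain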
Conditions: growth OD

Measured: normalized growth

CN1CCN(CC(=O)N2c3ccccc3C(=O)Nc3cccnc32)CC1
inactive: S. cerevisiae deletion strains, locus YJR075W, strain HOC1, active compounds read low 1.01 and 0.992 | S. cerevisiae deletion strains, locus YKL009W, strain mrt4, active compounds read low 0.998 | S. cerevisiae deletion strains, locus YKL068W, active compounds read low 1 | S. cerevisiae deletion strains, locus YKL085W, strain MDH1 (second series), active compounds read low 1.02 | S. cerevisiae deletion strains, locus YKL085W, strain MDH1, active compounds read low 1.02 | S. cerevisiae deletion strains, locus YKL160W, strain elf1, active compounds read low 1.01 | S. cerevisiae deletion strains, locus YKL190W, strain CNB1, active compounds read low 1.01 | S. cerevisiae deletion strains, locus YKR001C, strain vps1, active compounds read low 1.01 | S. cerevisiae deletion strains, locus YKR026C, strain gcn3, active compounds read low 1.01 | S. cerevisiae deletion strains, locus YKR091W, strain srl3, active compounds read low 1 | S. cerevisiae deletion strains, locus YLL001W, strain dnm1, active compounds read low 1.01 | S. cerevisiae deletion strains, locus YLL026W, active compounds read low 1.02 | S. cerevisiae deletion strains, locus YLL041C, strain sdh2, active compounds read low 1.01 | S. cerevisiae deletion strains, locus YLR027C, strain aat2, active compounds read low 1 | S. cerevisiae deletion strains, locus YLR039C, strain RIC1, active compounds read low 1.04 | S. cerevisiae deletion strains, locus YLR058C, strain SHM2, active compounds read low 1.02 | S. cerevisiae deletion strains, locus YLR102C, strain apc9, active compounds read low 1.02 | S. cerevisiae deletion strains, locus YLR113W, strain HOG1, active compounds read low 0.989 | S. cerevisiae deletion strains, locus YLR221C, strain rsa3, active compounds read low 1.01 | S. cerevisiae deletion strains, locus YLR258W, strain gsy2, active compounds read low 1.02 | S. cerevisiae deletion strains, locus YLR262C, strain YPT6 (second series), active compounds read low 0.992 | S. cerevisiae deletion strains, locus YLR262C, strain YPT6, active compounds read low 1.04 | S. cerevisiae deletion strains, locus YLR268W, strain sec22, active compounds read low 1.03 | S. cerevisiae deletion strains, locus YLR320W, strain mms22, active compounds read low 1.02 | S. cerevisiae deletion strains, locus YLR330W, strain CHS5, active compounds read low 1.01 | S. cerevisiae deletion strains, locus YLR342W, strain FKS1 (second series), active compounds read low 1.05 | S. cerevisiae deletion strains, locus YLR342W, strain FKS1, active compounds read low 1.01 | S. cerevisiae deletion strains, locus YLR357W, strain rsc2, active compounds read low 1.05 | S. cerevisiae deletion strains, locus YLR370C, strain arc18, active compounds read low 1.03 | S. cerevisiae deletion strains, locus YLR371W, strain rom2, active compounds read low 1.03 | S. cerevisiae deletion strains, locus YLR384C, strain iki3, active compounds read low 1.02 | S. cerevisiae deletion strains, locus YLR418C, strain cdc73, active compounds read low 1.05 | S. cerevisiae deletion strains, locus YML016C, strain PPZ1, active compounds read low 1.01 | S. cerevisiae deletion strains, locus YML032C, strain rad52, active compounds read low 1.01 | S. cerevisiae deletion strains, locus YML120C, strain ndi1, active compounds read low 1 | S. cerevisiae deletion strains, locus YML124C, strain tub3, active compounds read low 1.02 | S. cerevisiae deletion strains, locus YMR058W, strain fet3, active compounds read low 1.04 | S. cerevisiae deletion strains, locus YMR078C, strain ctf18, active compounds read low 1.01 | S. cerevisiae deletion strains, locus YMR125W, strain sto1, active compounds read low 1.01 | S. cerevisiae deletion strains, locus YMR129W, active compounds read low 1.02 | S. cerevisiae deletion strains, locus YMR205C, strain PFK2, active compounds read low 1.04 | S. cerevisiae deletion strains, locus YMR223W, strain ubp8, active compounds read low 1.01 | S. cerevisiae deletion strains, locus YMR231W, strain pep5, active compounds read low 1.02 | S. cerevisiae deletion strains, locus YMR263W, strain SAP30, active compounds read low 1.01 | S. cerevisiae deletion strains, locus YMR307W, strain GAS1, active compounds read low 1.07 | S. cerevisiae deletion strains, locus YNL067W, strain RPL9B, active compounds read low 1.01 | S. cerevisiae deletion strains, locus YNL071W, strain lat1, active compounds read low 1.03 | S. cerevisiae deletion strains, locus YNL128W, strain TEP1, active compounds read low 1.03 | S. cerevisiae deletion strains, locus YNL153C, strain GIM3, active compounds read low 1.01 | S. cerevisiae deletion strains, locus YNL175C, strain NOP13, active compounds read low 0.985 | S. cerevisiae deletion strains, locus YNL183C, strain NPR1, active compounds read low 0.938 | S. cerevisiae deletion strains, locus YNL197C, strain WHI3, active compounds read low 0.982 | S. cerevisiae deletion strains, locus YNL209W, strain ssb2, active compounds read low 1.02 | S. cerevisiae deletion strains, locus YNL224C, strain SQS1, active compounds read low 1.01 | S. cerevisiae deletion strains, locus YNL233W, strain BNI4, active compounds read low 1.01 | S. cerevisiae deletion strains, locus YNL248C, strain rpa49, active compounds read low 1.03 | S. cerevisiae deletion strains, locus YNL250W, strain rad50, active compounds read low 1.01 | S. cerevisiae deletion strains, locus YNL271C, strain bni1, active compounds read low 1.01 | S. cerevisiae deletion strains, locus YNL298W, strain CLA4, active compounds read low 1.02 | S. cerevisiae deletion strains, locus YNL307C, strain MCK1, active compounds read low 1.03 | S. cerevisiae deletion strains, locus YNL322C, strain KRE1 (second series), active compounds read low 1.02 | S. cerevisiae deletion strains, locus YNL322C, strain KRE1, active compounds read low 1.01 | S. cerevisiae deletion strains, locus YNR049C, strain mso1, active compounds read low 1 | S. cerevisiae deletion strains, locus YNR052C, strain pop2, active compounds read low 1.03 | S. cerevisiae deletion strains, locus YOL006C, strain TOP1, active compounds read low 1.05 | S. cerevisiae deletion strains, locus YOL012C, strain htz1 0.832 | S. cerevisiae deletion strains, locus YOL147C, strain pex11, active compounds read low 1.04 | S. cerevisiae deletion strains, locus YOR001W, strain rrp6, active compounds read low 1.02 | S. cerevisiae deletion strains, locus YOR061W, strain CKA2, active compounds read low 1.01 | S. cerevisiae deletion strains, locus YOR069W, strain VPS5, active compounds read low 1.01 | S. cerevisiae deletion strains, locus YOR070C, strain gyp1, active compounds read low 1.02 | S. cerevisiae deletion strains, locus YOR080W, strain dia2, active compounds read low 1.01 | S. cerevisiae deletion strains, locus YOR083W, strain WHI5 (second series), active compounds read low 0.986 | S. cerevisiae deletion strains, locus YOR083W, strain WHI5, active compounds read low 0.967 | S. cerevisiae deletion strains, locus YOR106W, strain vam3, active compounds read low 1.02 | S. cerevisiae deletion strains, locus YOR136W, strain idh2, active compounds read low 1.01 | S. cerevisiae deletion strains, locus YOR144C, strain elg1, active compounds read low 1.02 | S. cerevisiae deletion strains, locus YOR184W, strain ser1, active compounds read low 1.01 | S. cerevisiae deletion strains, locus YOR231W, strain MKK1, active compounds read low 0.983 | S. cerevisiae deletion strains, locus YOR265W, strain rbl2, active compounds read low 1.01 | S. cerevisiae deletion strains, locus YOR270C, strain vph1, active compounds read low 1.06 | S. cerevisiae deletion strains, locus YOR290C, strain snf2, active compounds read low 1.02 | S. cerevisiae deletion strains, locus YOR316C, strain cot1, active compounds read low 1.02 | S. cerevisiae deletion strains, locus YPL051W, strain arl3, active compounds read low 1.01 | S. cerevisiae deletion strains, locus YPL055C, strain LGE1, active compounds read low 1.01 | S. cerevisiae deletion strains, locus YPL078C, strain atp4, active compounds read low 1.02 | S. cerevisiae deletion strains, locus YPL106C, strain sse1, active compounds read low 1.03 | S. cerevisiae deletion strains, locus YPL240C, strain hsp82, active compounds read low 1 | S. cerevisiae deletion strains, locus YPL241C, strain CIN2, active compounds read low 1.01 and 0.991 | S. cerevisiae deletion strains, locus YPL256C, strain CLN2, active compounds read low 0.978 | S. cerevisiae deletion strains, locus YPR119W, strain clb2, active compounds read low 1.01 | S. cerevisiae deletion strains, locus YPR141C, strain kar3, active compounds read low 1.02 | S. cerevisiae deletion strains, locus YPR163C, strain tif3, active compounds read low 1.03 | S. cerevisiae deletion strains, locus YPR167C, strain met16, active compounds read low 1.02 | S. cerevisiae deletion strains, strain wtn01, active compounds read low 1.01 | S. cerevisiae strains, strain wild type, active compounds read low 1.01

Source: PubChem BioAssay AID1159580 (chemical genetic matrix, 2015)
